# Measurements: the supplement of paper PMC9492666
# Structures can show the parent of a compound that is named as a salt.
# Test system: HCC1937
# Assay: relative cell viability, compound + RSL3, vs DMSO (fraction of DMSO control); higher = less growth inhibition
# Conditions: 72 h
# 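Note: breast cancer cell viability read out with the CCK-8 kit after co-treatment of each compound with the ferroptosis inducer RSL3.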
row,SMILES,relative cell viability
1,Cc1c(C(=O)NN2CCCCC2)nn(-c2ccc(Cl)cc2Cl)c1-c1ccc(Cl)cc1 [Rimonabant] + COC(=O)c1ccc([C@H]2c3[nH]c4ccccc4c3C[C@H](C(=O)OC)N2C(=O)CCl)cc1 [RSL3],0.649
2,Nc1ccc(O)c(C(=O)O)c1 [Mesalamine] + COC(=O)c1ccc([C@H]2c3[nH]c4ccccc4c3C[C@H](C(=O)OC)N2C(=O)CCl)cc1 [RSL3],0.635
3,CN(C(=O)n1cnc(-c2ccc[n+]([O-])c2)c1)C1CCCCC1 + COC(=O)c1ccc([C@H]2c3[nH]c4ccccc4c3C[C@H](C(=O)OC)N2C(=O)CCl)cc1 [RSL3],0.292
4,CCC(=O)Nc1cccc(Oc2nc(Nc3ccc(N4CCN(C)CC4)cc3OC)ncc2Cl)c1 + COC(=O)c1ccc([C@H]2c3[nH]c4ccccc4c3C[C@H](C(=O)OC)N2C(=O)CCl)cc1 [RSL3],0.121
5,CC(C)[C@H](N=C(NS(=O)(=O)c1ccc(Cl)cc1)N1C[C@H](c2ccccc2)C(c2ccc(Cl)cc2)=N1)C(N)=O + COC(=O)c1ccc([C@H]2c3[nH]c4ccccc4c3C[C@H](C(=O)OC)N2C(=O)CCl)cc1 [RSL3],0.551
6,CC(C)(Oc1ccc(Cl)cc1)C(=O)O [Clofibric acid] + COC(=O)c1ccc([C@H]2c3[nH]c4ccccc4c3C[C@H](C(=O)OC)N2C(=O)CCl)cc1 [RSL3],0.956
7,O=P(O)(O)OC(CO)CO [β-Glycerol phosphate disodium salt pentahydrate] + COC(=O)c1ccc([C@H]2c3[nH]c4ccccc4c3C[C@H](C(=O)OC)N2C(=O)CCl)cc1 [RSL3],0.343
8,O=C1/C(=C/c2cccs2)CC/C1=C\c1cccs1 + COC(=O)c1ccc([C@H]2c3[nH]c4ccccc4c3C[C@H](C(=O)OC)N2C(=O)CCl)cc1 [RSL3],0.357
9,COc1ccc(C(=O)/C=C/c2ccccc2)cc1 [4'-Methoxychalcone] + COC(=O)c1ccc([C@H]2c3[nH]c4ccccc4c3C[C@H](C(=O)OC)N2C(=O)CCl)cc1 [RSL3],0.282
10,Nc1ncnc2c1ncn2C1OC(COP(=O)(O)O)C(O)C1O (stereo not given) [Adenosine 5'-monophosphate monohydrate] + COC(=O)c1ccc([C@H]2c3[nH]c4ccccc4c3C[C@H](C(=O)OC)N2C(=O)CCl)cc1 [RSL3],0.932
11,CN1CC(O)C2=C/C(=N/NC(N)=O)C(=O)C=C21 (stereo not given) [Carbazochrome] + COC(=O)c1ccc([C@H]2c3[nH]c4ccccc4c3C[C@H](C(=O)OC)N2C(=O)CCl)cc1 [RSL3],0.451
12,CCCCCCCCCCOc1ccc(C(=O)Nc2cc(C(=O)NCCCC)ccc2SC)cc1 + COC(=O)c1ccc([C@H]2c3[nH]c4ccccc4c3C[C@H](C(=O)OC)N2C(=O)CCl)cc1 [RSL3],0.408
13,O=C(O)CN(CC(=O)O)c1ccccc1OCCOc1ccccc1N(CC(=O)O)CC(=O)O + COC(=O)c1ccc([C@H]2c3[nH]c4ccccc4c3C[C@H](C(=O)OC)N2C(=O)CCl)cc1 [RSL3],0.308
14,"COc1ccc(-c2coc3cc(OC)ccc3c2=O)cc1 [4',7-Dimethoxyisoflavone] + COC(=O)c1ccc([C@H]2c3[nH]c4ccccc4c3C[C@H](C(=O)OC)N2C(=O)CCl)cc1 [RSL3]",0.251
15,O=C(O)/C=C/c1ccc(O)c(O)c1 [Caffeic Acid] + COC(=O)c1ccc([C@H]2c3[nH]c4ccccc4c3C[C@H](C(=O)OC)N2C(=O)CCl)cc1 [RSL3],0.623
16,C=CCc1ccc(O)c(-c2cc(CC=C)ccc2O)c1 [Magnolol] + COC(=O)c1ccc([C@H]2c3[nH]c4ccccc4c3C[C@H](C(=O)OC)N2C(=O)CCl)cc1 [RSL3],0.789
17,CCC(CC)CC1(C(=O)Nc2ccccc2SC(=O)C(C)C)CCCCC1 [Dalcetrapib] + COC(=O)c1ccc([C@H]2c3[nH]c4ccccc4c3C[C@H](C(=O)OC)N2C(=O)CCl)cc1 [RSL3],0.654
18,O=c1oc2ccccc2cc1O [3-Hydroxycoumarin] + COC(=O)c1ccc([C@H]2c3[nH]c4ccccc4c3C[C@H](C(=O)OC)N2C(=O)CCl)cc1 [RSL3],0.587
19,O=C(O)c1cc2c(Cl)c(N3CCN(S(=O)(=O)c4c(Cl)cccc4Cl)CC3)ccc2o1 [Vonafexor] + COC(=O)c1ccc([C@H]2c3[nH]c4ccccc4c3C[C@H](C(=O)OC)N2C(=O)CCl)cc1 [RSL3],0.514
20,Cc1ccc(CN(CC(O)COc2cccc3[nH]ccc23)C(C)(C)C)cc1 (stereo not given) + COC(=O)c1ccc([C@H]2c3[nH]c4ccccc4c3C[C@H](C(=O)OC)N2C(=O)CCl)cc1 [RSL3],0.357

row,SMILES,relative cell viability
1,Cc1cnc(C(=O)NCCc2ccc(S(=O)(=O)NC(=O)NC3CCCCC3)cc2)cn1 [Glipizide] + COC(=O)c1ccc([C@H]2c3[nH]c4ccccc4c3C[C@H](C(=O)OC)N2C(=O)CCl)cc1 [RSL3],0.597
2,COc1ccc2[nH]cc(CCNC(C)=O)c2c1 [Melatonine] + COC(=O)c1ccc([C@H]2c3[nH]c4ccccc4c3C[C@H](C(=O)OC)N2C(=O)CCl)cc1 [RSL3],0.613
3,C[C@]12C=CC(=O)N[C@@H]1CC[C@@H]1[C@@H]2CC[C@]2(C)[C@@H](C(=O)Nc3cc(C(F)(F)F)ccc3C(F)(F)F)CC[C@@H]12 [Dutasteride] + COC(=O)c1ccc([C@H]2c3[nH]c4ccccc4c3C[C@H](C(=O)OC)N2C(=O)CCl)cc1 [RSL3],0.53
4,O=C1C(SCCO)=C(SCCO)C(=O)c2ccccc21 + COC(=O)c1ccc([C@H]2c3[nH]c4ccccc4c3C[C@H](C(=O)OC)N2C(=O)CCl)cc1 [RSL3],0.388
5,CN(CCOc1ccc(CC2SC(=O)NC2=O)cc1)c1ccccn1 (stereo not given) [Rosiglitazone maleate] + COC(=O)c1ccc([C@H]2c3[nH]c4ccccc4c3C[C@H](C(=O)OC)N2C(=O)CCl)cc1 [RSL3],0.758
6,COc1ccc2c(c1)CCC1C2CCC2(C)C(NCCCCCCN3C(=O)C=CC3=O)CCC12 (stereo not given) + COC(=O)c1ccc([C@H]2c3[nH]c4ccccc4c3C[C@H](C(=O)OC)N2C(=O)CCl)cc1 [RSL3],0.243
7,CN1CCN(c2ccc(/C=C(\C#N)c3ccccc3Br)cc2)CC1 [DG172 (dihydrochloride)] + COC(=O)c1ccc([C@H]2c3[nH]c4ccccc4c3C[C@H](C(=O)OC)N2C(=O)CCl)cc1 [RSL3],0.373
8,CS(=O)(=O)c1ccc(-c2nnc(/C=C/c3nnc(-c4ccc(C#N)cc4)o3)n2-c2ccccc2Cl)nc1 + COC(=O)c1ccc([C@H]2c3[nH]c4ccccc4c3C[C@H](C(=O)OC)N2C(=O)CCl)cc1 [RSL3],0.508
9,CC[C@@H]1/C=C(\C)C[C@H](C)C[C@H](OC)[C@H]2O[C@@](O)(C(=O)C(=O)N3CCCC[C@H]3C(=O)O[C@H](/C(C)=C/[C@@H]3CC[C@@H](O)[C@H](OC)C3)[C@H](C)[C@@H](O)CC1=O)[C@H](C)C[C@@H]2OC [Ascomycin] + COC(=O)c1ccc([C@H]2c3[nH]c4ccccc4c3C[C@H](C(=O)OC)N2C(=O)CCl)cc1 [RSL3],0.1
10,COc1ccc(CN2CCC(c3ccc4nc(C(=O)N5CCN(Cc6ccc(C(F)(F)F)cc6)CC5)[nH]c4c3)CC2)cn1 + COC(=O)c1ccc([C@H]2c3[nH]c4ccccc4c3C[C@H](C(=O)OC)N2C(=O)CCl)cc1 [RSL3],0.351
11,Cc1c(C(=O)NN2CCOCC2)nn(-c2ccc(Cl)cc2Cl)c1-c1ccc(I)cc1 + COC(=O)c1ccc([C@H]2c3[nH]c4ccccc4c3C[C@H](C(=O)OC)N2C(=O)CCl)cc1 [RSL3],0.0566
12,O=C(O)CC[C@H](O)C(=O)O [L-2-Hydroxyglutaric acid disodium] + COC(=O)c1ccc([C@H]2c3[nH]c4ccccc4c3C[C@H](C(=O)OC)N2C(=O)CCl)cc1 [RSL3],0.554
13,CC1(C)C[C@H]2C3=CC[C@@H]4[C@@]5(C)CC[C@H](O)[C@@](C)(CO)[C@@H]5CC[C@@]4(C)[C@]3(C)C[C@H](O)[C@@]2(CO)[C@@H](O)[C@@H]1O [Gymnemagenin] + COC(=O)c1ccc([C@H]2c3[nH]c4ccccc4c3C[C@H](C(=O)OC)N2C(=O)CCl)cc1 [RSL3],0.571
14,O=C1c2cccc(O)c2C(=O)c2c(O)cccc21 [Antrapurol] + COC(=O)c1ccc([C@H]2c3[nH]c4ccccc4c3C[C@H](C(=O)OC)N2C(=O)CCl)cc1 [RSL3],0.583
15,CN1c2ccccc2C(=O)Nc2cnc(Nc3ccc(N4CCC(O)CC4)cc3)nc21 + COC(=O)c1ccc([C@H]2c3[nH]c4ccccc4c3C[C@H](C(=O)OC)N2C(=O)CCl)cc1 [RSL3],0.206
16,CC(C)CCC[C@@H](C)[C@H]1CC[C@H]2[C@@H]3CCC4=CC(=NO)CC[C@]4(C)[C@H]3CC[C@]12C [Olesoxime] + COC(=O)c1ccc([C@H]2c3[nH]c4ccccc4c3C[C@H](C(=O)OC)N2C(=O)CCl)cc1 [RSL3],0.454
17,CC1(N)CCN(c2cnc(-c3cccc(Cl)c3Cl)c(N)n2)CC1 [SHP099 hydrochloride] + COC(=O)c1ccc([C@H]2c3[nH]c4ccccc4c3C[C@H](C(=O)OC)N2C(=O)CCl)cc1 [RSL3],0.397
18,COc1cccc(CNc2ccc(S(=O)(=O)Nc3nc4ccccc4s3)cc2)c1O + COC(=O)c1ccc([C@H]2c3[nH]c4ccccc4c3C[C@H](C(=O)OC)N2C(=O)CCl)cc1 [RSL3],0.583
19,COc1ccc(-c2cc(=O)c3c(O)c(OC)c(O)cc3o2)cc1OC [Eupatilin] + COC(=O)c1ccc([C@H]2c3[nH]c4ccccc4c3C[C@H](C(=O)OC)N2C(=O)CCl)cc1 [RSL3],0.354
20,O=C(NN1CCCCC1)c1nn(-c2ccc(Cl)cc2Cl)c(-c2ccc(C#Cc3ccc(C(F)(F)F)cc3)s2)c1CNS(=O)(=O)N1CCCC1 + COC(=O)c1ccc([C@H]2c3[nH]c4ccccc4c3C[C@H](C(=O)OC)N2C(=O)CCl)cc1 [RSL3],0.75
